# According to publication PMC11024108:
# Columns and labels:
# [1] = biological target: Neuronal-specific septin-3 (UniProt Q9Z1S5); test: cross-link between two proteins; cross-linking mass spectrometry
# Septin-11 = Septin-11 (UniProt Q8C1B7); test: as above
# Septin-6 = Septin-6 (UniProt Q9R1T4); test: as above
# Septin-8 = Septin-8 (UniProt Q8CHH9); test: as above
# Septin-9 = Septin-9 (UniProt Q80UG5); test: as above
# [2] = biological target: Neutral alpha-glucosidase AB (UniProt Q14697); test: as above
# [3] = biological target: Non-POU domain-containing octamer-binding protein (UniProt Q99K48); test: as above
# [4] = biological target: Non-selective voltage-gated ion channel VDAC2 (UniProt P45880); test: as above
# [5] = biological target: Non-selective voltage-gated ion channel VDAC3 (UniProt Q9Y277); test: as above
# [6] = biological target: Nucleosome assembly protein 1-like 4 (UniProt Q78ZA7); test: as above
# [7] = biological target: Osteopetrosis-associated transmembrane protein 1 (UniProt Q86WC4); test: as above
# [8] = biological target: Peptidyl-prolyl cis-trans isomerase B (UniProt P23284); test: as above
# Peroxiredoxin-2 = Peroxiredoxin-2 (UniProt Q61171); test: as above
# Peroxiredoxin-4 = Peroxiredoxin-4 (UniProt Q13162); test: as above
# [9] = biological target: Peroxisomal bifunctional enzyme (UniProt Q08426); test: as above
# [10] = biological target: Phosphoglycerate mutase 1 (UniProt Q9DBJ1); test: as above
# [11] = biological target: Plasma membrane calcium-transporting ATPase 4 (UniProt Q6Q477); test: as above
# Plasma membrane calcium-transporting ATPase 4, sequence (Q6Q477 whole entry): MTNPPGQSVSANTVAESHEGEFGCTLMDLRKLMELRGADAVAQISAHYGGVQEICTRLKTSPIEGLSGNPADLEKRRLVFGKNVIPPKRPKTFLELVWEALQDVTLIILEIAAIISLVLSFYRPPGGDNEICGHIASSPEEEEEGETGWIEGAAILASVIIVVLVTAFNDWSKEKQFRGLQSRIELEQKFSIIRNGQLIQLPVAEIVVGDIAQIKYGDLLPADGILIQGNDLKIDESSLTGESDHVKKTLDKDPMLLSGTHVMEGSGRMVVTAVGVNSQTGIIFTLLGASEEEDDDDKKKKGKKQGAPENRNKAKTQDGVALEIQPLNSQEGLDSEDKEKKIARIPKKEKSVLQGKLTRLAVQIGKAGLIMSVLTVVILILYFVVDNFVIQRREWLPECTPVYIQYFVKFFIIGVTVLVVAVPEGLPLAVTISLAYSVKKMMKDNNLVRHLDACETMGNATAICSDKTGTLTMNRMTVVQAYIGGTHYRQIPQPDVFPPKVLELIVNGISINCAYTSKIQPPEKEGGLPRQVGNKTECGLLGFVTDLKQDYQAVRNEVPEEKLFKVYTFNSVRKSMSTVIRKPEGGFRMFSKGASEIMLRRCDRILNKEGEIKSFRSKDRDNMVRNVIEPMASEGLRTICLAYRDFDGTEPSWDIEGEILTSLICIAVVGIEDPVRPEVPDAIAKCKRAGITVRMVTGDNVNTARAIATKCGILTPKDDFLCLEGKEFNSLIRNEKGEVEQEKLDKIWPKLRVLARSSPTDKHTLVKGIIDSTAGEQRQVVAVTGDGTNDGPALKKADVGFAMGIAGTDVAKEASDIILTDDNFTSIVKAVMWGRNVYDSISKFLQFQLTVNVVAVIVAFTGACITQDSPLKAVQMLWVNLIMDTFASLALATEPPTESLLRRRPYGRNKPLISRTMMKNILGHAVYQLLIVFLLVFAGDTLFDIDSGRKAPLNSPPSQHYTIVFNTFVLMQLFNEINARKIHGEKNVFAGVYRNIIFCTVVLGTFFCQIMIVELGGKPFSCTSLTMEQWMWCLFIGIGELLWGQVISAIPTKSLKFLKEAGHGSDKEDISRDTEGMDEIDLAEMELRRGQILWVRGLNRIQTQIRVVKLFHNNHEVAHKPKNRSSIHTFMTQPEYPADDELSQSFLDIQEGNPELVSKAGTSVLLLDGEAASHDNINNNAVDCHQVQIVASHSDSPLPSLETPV
# [12] = biological target: Polymerase delta-interacting protein 2 (UniProt Q9Y2S7); test: as above
# [13] = biological target: Potassium voltage-gated channel subfamily A member 2 (UniProt P63141); test: as above
# Prefoldin subunit 5 = Prefoldin subunit 5 (UniProt Q99471); test: as above
# [14] = biological target: Prostaglandin E synthase 2 (UniProt Q9H7Z7); test: as above
# [15] = biological target: Proteasome activator complex subunit 2 (UniProt P97372); test: as above
# [16] = biological target: Proteasome subunit alpha type-6 (UniProt P60900); test: as above
# [17] = biological target: Proteasome subunit alpha type-6 (UniProt Q9QUM9); test: as above
# [18] = biological target: Proteasome subunit alpha type-7 (UniProt Q9Z2U0); test: as above
# [19] = biological target: Proteasome subunit beta type-4 (UniProt P99026); test: as above
# [20] = biological target: Proteasome subunit beta type-7 (UniProt P70195); test: as above
# Putative protein FAM10A5 = Putative protein FAM10A5 (UniProt Q8NFI4); test: as above
# [21] = biological target: RCC1-like G exchanging factor-like protein (UniProt Q96I51); test: as above
# Radixin = Radixin (UniProt P35241); test: as above
# [22] = biological target: Ragulator complex protein LAMTOR3 (UniProt Q9UHA4); test: as above
# Ragulator complex protein LAMTOR3, sequence (Q9UHA4 whole entry, one chain of several): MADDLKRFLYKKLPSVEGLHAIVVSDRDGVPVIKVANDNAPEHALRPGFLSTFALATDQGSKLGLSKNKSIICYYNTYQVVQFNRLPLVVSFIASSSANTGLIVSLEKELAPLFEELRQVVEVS
# [23] = biological target: Ras-related protein Rab-3A (UniProt P63011); test: as above
# [24] = biological target: Rho guanine nucleotide exchange factor 7 (UniProt Q9ES28); test: as above
# [25] = biological target: Ribosome-binding protein 1 (UniProt Q9P2E9); test: as above
# [26] = biological target: S-adenosylhomocysteine hydrolase-like protein 1 (UniProt Q80SW1); test: as above
# S-adenosylhomocysteine hydrolase-like protein 1, sequence (Q80SW1 whole entry): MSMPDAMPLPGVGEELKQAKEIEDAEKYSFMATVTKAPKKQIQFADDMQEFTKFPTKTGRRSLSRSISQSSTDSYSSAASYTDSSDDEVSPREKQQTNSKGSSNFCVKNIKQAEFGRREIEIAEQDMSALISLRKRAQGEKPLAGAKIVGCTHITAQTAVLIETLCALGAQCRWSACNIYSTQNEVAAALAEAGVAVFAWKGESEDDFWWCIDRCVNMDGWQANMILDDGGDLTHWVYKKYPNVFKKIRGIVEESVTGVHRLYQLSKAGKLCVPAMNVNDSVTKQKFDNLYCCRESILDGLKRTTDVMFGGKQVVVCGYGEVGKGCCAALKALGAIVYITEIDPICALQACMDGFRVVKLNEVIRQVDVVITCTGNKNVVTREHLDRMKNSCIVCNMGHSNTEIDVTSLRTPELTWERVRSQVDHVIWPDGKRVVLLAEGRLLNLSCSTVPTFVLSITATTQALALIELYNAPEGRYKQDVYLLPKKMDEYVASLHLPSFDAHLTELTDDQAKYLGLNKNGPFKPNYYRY
# Septin-10 = Septin-10 (UniProt Q9P0V9); test: as above
# Septin-10, sequence (Q9P0V9 whole entry): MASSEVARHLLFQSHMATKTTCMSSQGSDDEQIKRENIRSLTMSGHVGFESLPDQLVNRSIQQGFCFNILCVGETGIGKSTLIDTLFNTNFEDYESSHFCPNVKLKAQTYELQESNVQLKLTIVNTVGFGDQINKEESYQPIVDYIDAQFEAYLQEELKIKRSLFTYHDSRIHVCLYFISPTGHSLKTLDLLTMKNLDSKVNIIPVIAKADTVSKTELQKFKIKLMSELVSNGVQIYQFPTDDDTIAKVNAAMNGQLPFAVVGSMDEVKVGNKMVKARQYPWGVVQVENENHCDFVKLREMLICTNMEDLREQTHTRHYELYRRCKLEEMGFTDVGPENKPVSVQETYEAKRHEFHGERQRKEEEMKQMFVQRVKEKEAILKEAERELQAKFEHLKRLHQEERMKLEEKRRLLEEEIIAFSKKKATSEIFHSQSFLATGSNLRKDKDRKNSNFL
# Septin-2 = Septin-2 (UniProt Q15019); test: as above
# [27] = biological target: Small ribosomal subunit protein mS40 (UniProt Q9Y676); test: as above
# [28] = biological target: Sodium/potassium-transporting ATPase subunit alpha-1 (UniProt Q8VDN2); test: as above
# [29] = biological target: Sodium/potassium-transporting ATPase subunit alpha-2 (UniProt Q6PIE5); test: as above
# [30] = biological target: Spectrin alpha chain, non-erythrocytic 1 (UniProt P16546); test: as above
# [31] = biological target: Splicing factor 3B subunit 2 (UniProt Q13435); test: as above
# [32] = biological target: Ras-related protein Rab-5C (UniProt P51148); test: cross-linking mass spectrometry
# [33] = biological target: T-complex protein 1 subunit gamma (UniProt P49368); test: cross-linking mass spectrometry
# [34] = biological target: tRNA-splicing ligase complex subunit RTRAF (UniProt Q9Y224); test: cross-linking mass spectrometry
# [35] = biological target: Succinate--CoA ligase [ADP-forming] subunit beta, mitochondrial (UniProt Q9P2R7); test: cross-link between two proteins; cross-linking mass spectrometry
# Synapsin-2 = Synapsin-2 (UniProt Q64332); test: as above
# [36] = biological target: Vesicle-associated membrane protein 1 (UniProt Q62442); test: as above
# Synapsin-3 = Synapsin-3 (UniProt Q8JZP2); test: as above
# [37] = biological target: Synaptic vesicle glycoprotein 2A (UniProt Q9JIS5); test: as above
# Synaptic vesicle glycoprotein 2A, sequence (Q9JIS5 whole entry): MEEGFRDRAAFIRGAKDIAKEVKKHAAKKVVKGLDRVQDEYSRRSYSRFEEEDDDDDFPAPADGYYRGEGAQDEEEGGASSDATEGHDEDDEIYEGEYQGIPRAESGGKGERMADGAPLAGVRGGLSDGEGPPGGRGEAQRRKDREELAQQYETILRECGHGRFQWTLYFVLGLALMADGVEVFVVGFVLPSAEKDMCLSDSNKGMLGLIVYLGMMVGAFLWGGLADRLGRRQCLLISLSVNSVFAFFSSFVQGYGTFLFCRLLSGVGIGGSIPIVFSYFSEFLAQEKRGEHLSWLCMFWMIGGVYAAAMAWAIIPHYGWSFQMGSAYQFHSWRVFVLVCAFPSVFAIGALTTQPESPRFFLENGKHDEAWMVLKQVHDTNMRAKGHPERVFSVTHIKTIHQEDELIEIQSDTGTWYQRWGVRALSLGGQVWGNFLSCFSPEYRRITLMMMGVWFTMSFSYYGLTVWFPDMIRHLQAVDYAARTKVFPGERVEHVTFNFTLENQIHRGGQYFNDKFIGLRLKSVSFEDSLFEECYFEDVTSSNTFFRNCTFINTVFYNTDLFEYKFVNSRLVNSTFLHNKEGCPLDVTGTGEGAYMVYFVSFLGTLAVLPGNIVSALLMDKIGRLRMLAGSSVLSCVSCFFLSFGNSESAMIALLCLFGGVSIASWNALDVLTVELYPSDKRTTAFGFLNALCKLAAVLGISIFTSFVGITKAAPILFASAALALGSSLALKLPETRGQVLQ
# Synaptopodin = Synaptopodin (UniProt Q8CC35); test: as above
# Synaptotagmin-2 = Synaptotagmin-2 (UniProt P46097); test: as above
# Synaptotagmin-2, sequence (P46097 whole entry): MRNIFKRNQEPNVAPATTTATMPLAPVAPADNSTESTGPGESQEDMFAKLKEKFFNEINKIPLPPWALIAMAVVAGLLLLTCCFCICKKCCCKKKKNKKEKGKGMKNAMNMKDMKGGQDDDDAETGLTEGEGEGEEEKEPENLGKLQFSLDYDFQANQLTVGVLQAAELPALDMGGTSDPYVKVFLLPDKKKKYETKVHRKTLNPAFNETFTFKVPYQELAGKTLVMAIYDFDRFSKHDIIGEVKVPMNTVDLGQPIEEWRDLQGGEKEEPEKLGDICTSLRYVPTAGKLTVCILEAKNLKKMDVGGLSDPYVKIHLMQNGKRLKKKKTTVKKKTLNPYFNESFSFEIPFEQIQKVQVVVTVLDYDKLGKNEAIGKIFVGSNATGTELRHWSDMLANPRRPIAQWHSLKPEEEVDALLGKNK
# [38] = biological target: T-complex protein 1 subunit beta (UniProt P80314); test: as above
# [39] = biological target: T-complex protein 1 subunit delta (UniProt P80315); test: as above
# [40] = biological target: T-complex protein 1 subunit theta (UniProt P42932); test: as above
# T-complex protein 1 subunit theta, sequence (P42932 whole entry, one chain of several): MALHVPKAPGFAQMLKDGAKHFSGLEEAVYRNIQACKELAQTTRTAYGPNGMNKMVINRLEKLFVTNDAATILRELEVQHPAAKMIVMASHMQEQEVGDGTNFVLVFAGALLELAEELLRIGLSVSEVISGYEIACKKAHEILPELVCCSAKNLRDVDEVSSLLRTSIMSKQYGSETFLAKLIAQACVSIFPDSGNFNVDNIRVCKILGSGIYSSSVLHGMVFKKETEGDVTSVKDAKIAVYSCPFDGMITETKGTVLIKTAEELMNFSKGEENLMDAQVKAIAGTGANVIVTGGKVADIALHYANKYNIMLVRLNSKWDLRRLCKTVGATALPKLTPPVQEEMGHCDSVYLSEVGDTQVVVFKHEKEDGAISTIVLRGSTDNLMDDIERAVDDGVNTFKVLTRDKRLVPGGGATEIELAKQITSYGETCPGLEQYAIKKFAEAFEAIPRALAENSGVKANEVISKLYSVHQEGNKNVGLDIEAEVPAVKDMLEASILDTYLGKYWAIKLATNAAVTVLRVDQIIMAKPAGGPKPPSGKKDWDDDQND
# Septin-8, sequence (Q8CHH9 whole entry): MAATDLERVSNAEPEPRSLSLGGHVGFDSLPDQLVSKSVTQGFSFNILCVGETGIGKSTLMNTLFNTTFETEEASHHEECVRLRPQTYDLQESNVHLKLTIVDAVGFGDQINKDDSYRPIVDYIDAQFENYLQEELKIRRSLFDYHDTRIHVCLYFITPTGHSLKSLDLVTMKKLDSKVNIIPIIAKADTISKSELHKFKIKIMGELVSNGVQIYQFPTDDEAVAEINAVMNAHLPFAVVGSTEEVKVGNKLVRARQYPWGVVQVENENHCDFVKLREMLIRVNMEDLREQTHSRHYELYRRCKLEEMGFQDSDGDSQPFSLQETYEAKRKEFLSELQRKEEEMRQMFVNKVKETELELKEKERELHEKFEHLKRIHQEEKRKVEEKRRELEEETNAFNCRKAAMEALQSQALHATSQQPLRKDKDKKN
# T-complex protein 1 subunit alpha, P11983, sequence (P11983 whole entry, one chain of several): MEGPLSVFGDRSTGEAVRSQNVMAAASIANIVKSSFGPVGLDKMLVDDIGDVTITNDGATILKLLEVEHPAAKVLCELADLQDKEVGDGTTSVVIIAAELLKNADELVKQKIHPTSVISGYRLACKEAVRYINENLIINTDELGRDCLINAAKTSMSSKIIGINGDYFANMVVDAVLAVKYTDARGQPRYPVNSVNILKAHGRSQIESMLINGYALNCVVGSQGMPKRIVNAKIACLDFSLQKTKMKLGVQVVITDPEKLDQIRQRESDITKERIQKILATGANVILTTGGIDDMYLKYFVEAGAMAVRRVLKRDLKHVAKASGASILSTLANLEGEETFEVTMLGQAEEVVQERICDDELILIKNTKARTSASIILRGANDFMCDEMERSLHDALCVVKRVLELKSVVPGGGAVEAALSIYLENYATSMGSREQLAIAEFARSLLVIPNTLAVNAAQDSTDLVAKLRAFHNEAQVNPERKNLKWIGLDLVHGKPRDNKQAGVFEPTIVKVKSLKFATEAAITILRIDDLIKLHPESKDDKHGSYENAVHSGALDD
substance,measurement,setting,value
"Septin-7, O55131",listed as a hit,[1],yes
same,listed as a hit,Septin-11,yes
same,listed as a hit,Septin-6,yes
same,listed as a hit,Septin-8,yes
same,listed as a hit,Septin-9,yes
"Calreticulin, P27797",listed as a hit,[2],yes
"Splicing factor, proline- and glutamine-rich, Q8VIJ6",listed as a hit,[3],yes
"Hexokinase-1, P19367",listed as a hit,[4],yes
"Non-selective voltage-gated ion channel VDAC2, P45880",listed as a hit,[5],yes
"Nucleosome assembly protein 1-like 1, P28656",listed as a hit,[6],yes
"H(+)/Cl(-) exchange transporter 7, P51798",listed as a hit,[7],yes
"Protein disulfide-isomerase A4, P13667",listed as a hit,[8],yes
"Peroxiredoxin-1, P35700",listed as a hit,Peroxiredoxin-2,yes
"Peroxiredoxin-1, Q06830",listed as a hit,Peroxiredoxin-4,yes
"Catalase, P04040",listed as a hit,[9],yes
"Phosphoglycerate mutase 2, O70250",listed as a hit,[10],yes
"Plasma membrane calcium-transporting ATPase 1, G5E829",listed as a hit,[11],yes
"ATP-dependent clpX-like chaperone, mitochondrial, O76031",listed as a hit,[12],yes
"Voltage-gated potassium channel subunit beta-2, P62482",listed as a hit,[13],yes
"Prefoldin subunit 1, O60925",listed as a hit,Prefoldin subunit 5,yes
"Glycerol-3-phosphate dehydrogenase, mitochondrial, P43304",listed as a hit,[14],yes
"Proteasome activator complex subunit 1, P97371",listed as a hit,[15],yes
"Proteasome subunit alpha type-2, P25787",listed as a hit,[16],yes
"Proteasome subunit alpha type-2, P49722",listed as a hit,[17],yes
"Proteasome subunit alpha type-4, Q9R1P0",listed as a hit,[18],yes
"Proteasome subunit beta type-7, P70195",listed as a hit,[19],yes
"Proteasome subunit beta type-1, O09061",listed as a hit,[20],yes
"Hsc70-interacting protein, P50502",listed as a hit,Putative protein FAM10A5,yes
"Nucleoside diphosphate kinase 6, mitochondrial, O75414",listed as a hit,[21],yes
"Moesin, P26038",listed as a hit,Radixin,yes
"ADP-ribosylation factor-like protein 8B, Q9NVJ2",listed as a hit,[22],yes
"Ras-related protein Rab-3C, P62823",listed as a hit,[23],yes
"ARF GTPase-activating protein GIT1, Q68FF6",listed as a hit,[24],yes
"Dual E2 ubiquitin-conjugating enzyme/E3 ubiquitin-protein ligase BIRC6, Q9NR09",listed as a hit,[25],yes
"S-adenosylhomocysteine hydrolase-like protein 2, Q68FL4",listed as a hit,[26],yes
"Septin-2, Q15019",listed as a hit,Septin-10,yes
"Septin-6, Q14141",listed as a hit,Septin-2,yes
"Septin-11, Q8C1B7",listed as a hit,Septin-8,yes
"Haloacid dehalogenase-like hydrolase domain-containing protein 3, Q9BSH5",listed as a hit,[27],yes
"FXYD domain-containing ion transport regulator 7, P59648",listed as a hit,[28],yes
"Excitatory amino acid transporter 1, P56564",listed as a hit,[29],yes
"Spectrin beta chain, erythrocytic, P15508",listed as a hit,[30],yes
"U2 small nuclear ribonucleoprotein B'', P08579",listed as a hit,[31],yes
"Ras-related protein Rab-5A, P20339",listed as a hit,[32],yes
"Programmed cell death protein 5, O14737",listed as a hit,[33],yes
"ATP-dependent RNA helicase DDX1, Q92499",listed as a hit,[34],yes
"Succinate--CoA ligase [ADP/GDP-forming] subunit alpha, mitochondrial, P53597",listed as a hit,[35],yes
"Synapsin-1, O88935",listed as a hit,Synapsin-2,yes
same,listed as a hit,[36],yes
"Synapsin-2, Q64332",listed as a hit,Synapsin-3,yes
"Synaptophysin, Q62277",listed as a hit,[37],yes
"Alpha-actinin-1, Q7TPR4",listed as a hit,Synaptopodin,yes
"Synaptotagmin-1, P46096",listed as a hit,Synaptotagmin-2,yes
"T-complex protein 1 subunit eta, P80313",listed as a hit,[38],yes
"T-complex protein 1 subunit alpha, P11983",listed as a hit,[39],yes
same,listed as a hit,[40],yes
